Measured values as given in PubChem BioAssay (NCI).
About 79,000 compounds went through this panel and 15% of them were active in at least one assay; those are over-represented in the sample as a whole. Values without a mark were called inactive. No stated cut-off is given here; in the data, active means growth inhibition above about 70%; inactive means the rest.

Test: NCI Yeast Anticancer Drug Screen. Data for the rad50 strain (AID 155);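 further: 0% = growth of vehicle-only cultures of the same strain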
Details: S. cerevisiae rad50 strain growth inhibition; at 50.0 µM; hits give high values
Outline: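 Inhibition values express reduced yeast growth in compound-treated cultures relative to vehicle-treated controls.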

| SMILES | growth inhibition [%] |
| --- | --- |
| COc1cc(OC2OC(CO)C(O)C(O)C2O)c2c(O)c3c(=O)cc(C)oc3cc2c1 (centres undefined) | 12.8 |
| CCCOC(=O)O[C@H]1CC[C@@]2(C)C(=CC[C@H]3[C@@H]4CC[C@H]([C@H](C)CCCC(C)C)[C@@]4(C)CC[C@@H]32)C1 | -34.6 |
| O=C(NC(=S)Nc1cc(C(F)(F)F)ccc1Cl)c1ccccc1F | -1.25 |
| OCCN(CCO)c1ncnc2c1ncn2CCc1ccccc1 | 13.6 |
| Cc1nc2c(=O)[nH]c(=O)[nH]c2[nH]c1=O | -20.4 |
| COC(=O)C(=O)c1c(C(=O)OC)nc2[nH]n(-c3ccccc3)c(=O)c2c1Cc1ccccc1 | -5.85 |
| CCC1=CC(C(O)CC(C)C)C(C)(Cc2ccc(CC)cn2)NC1c1ccccc1 (centres undefined) | 24.9 |
| CNC(=S)SC1=NS(=O)(=O)c2ccccc2N1 | -9.1 |
| O=C(NC(=O)c1c(F)cccc1F)Nc1ccc(Br)cc1 | 29.2 |
| CCCCN(C)CC(C)O (centres undefined) | -10.7 |
| COc1ccc(C2CC(=O)Oc3cc4c(cc32)OCO4)cc1 (centres undefined) | -10.2 |
| COc1cc(C(=O)C/C(CCC(=O)Nc2ccc(Cl)cc2Cl)=N/Nc2nnc(C)n2N)ccc1O | -19.6 |
| COc1ccc(C2CCCCCC2OS(=O)(=O)c2ccc(C)cc2)c(OC)c1OC (centres undefined) | 1.75 |
| CC1(C(=O)O)CCC2(C)CCC3(C)C(=CC(=O)C4C5(C)CCC(OC6OC(C(=O)O)C(O)C(O)C6OC6OC(C(=O)O)C(O)C(O)C6O)C(C)(C)C5CCC43C)C2C1 (centres undefined) | 13.6 |
| CC(=O)N1c2cc(N=NN(C)C)ccc2NC(=O)CC1C (centres undefined) | 20 |
| C/C(CC(=O)N(C(C)C)C(C)C)=N\NC(=O)c1ccncc1 | -3.45 |
| Nc1cc2c(cc1Br)-c1cc(Cl)c(Cl)cc1C2=O | -5.75 |
| CCCc1ccccc1NC(=O)NCCCl | -1.75 |
| COC(=O)C1=C(C)N(NC(=O)c2ccccc2)C2(O)CCCC(=O)C12C (centres undefined) | 20.2 |
| CCCCCCC1CCCCC1 | -35 |
| CC1NC(=O)c2c(-c3ccccc3)nn(-c3ccccc3)c2NC1=O (centres undefined) | 1.35 |
| S=C(S)N(Cc1ccccc1)Cc1ccccc1 (tested in a mixture with another compound) | 2.85 |
| CSc1ccc(C2OC(=O)c3ccccc32)c2ccccc12 (centres undefined) | 20.4 |
| CCOC(=O)C(NC(=O)Cc1ccccc1)C(=O)O (centres undefined) | -18.8 |

Test: NCI Yeast Anticancer Drug Screen. Data for the mec2-1 strain (AID 157)
Details: S. cerevisiae mec2-1 strain, at 50.0 µM, hits give high values
Outline: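 Test agents were screened against the mec2-1 yeast strain, with defined DNA repair or cell cycle alteration. Growth was scored as inhibition against vehicle-only controls.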

| SMILES | growth inhibition [%] |
| --- | --- |
| O=c1c2c([nH]n1-c1ccccc1)-c1ccccc1CS2 | 15.9 |
| O=C1CN(c2ccccc2)CC(=O)N2C(c3ccccc3)CCCN12 (centres undefined) | 1.65 |
| COC(=O)C1(C)CCCC2(C)C3CCC(C(C)C)CC3CCC12 (centres undefined) | -12.8 |
| COC(=O)C1(C2CCCCCCC2=O)NC(=S)NC(=O)C1C#N (centres undefined) | -18.8 |
| CC1(Cn2ccc(=O)[nH]c2=O)CC(C2(C)OCCO2)C(=O)O1 (centres undefined) | -22.3 |
| CN(C)Cc1ccccc1COC(=O)c1ccc(Cl)cc1 | 11.5 |
| Cc1ccc(S(=O)(=O)OCC2C(COS(=O)(=O)c3ccc(C)cc3)C3C4C5C2C2C3C4C52)cc1 (centres undefined) | -0.3 |
| O=C(O)COc1ccccc1OCC(=O)O | 7.3 |
| Cc1cc(C=O)c(C)[nH]1 | -3.55 |
| CCc1ccc(/C(C#N)=C/c2ccc(N(C)CCC#N)cc2)cc1 | 2.8 |
| CC(=O)NC(C(=O)NC(CSCc1ccccc1)C(=O)O)=C(C)C (centres undefined) | -13.5 |
| CC1=CC2OC3C(OC(=O)c4ccccc4)C(OC(=O)c4ccccc4)C(C)(C2(COC(=O)c2ccccc2)CC1)C31CO1 (centres undefined) | -3.1 |
| Nc1[nH]c(=S)[nH]c(=O)c1N=Nc1c(Br)cc(S(N)(=O)=O)cc1Br | -15.9 |
| CCCCCCC1=CC(=O)CC(=O)C1 | 7.1 |
| C/C(=N/NC(N)=O)C(=O)O | 10.7 |
| Cc1cc([N+](=O)[O-])c(NCCOC(=O)c2ccc([N+](=O)[O-])cc2)c([N+](=O)[O-])c1 | -6.55 |
| COc1cc(OC2OC(CO)C(O)C(O)C2O)c2c(O)c3c(=O)cc(C)oc3cc2c1 (centres undefined) | 19.4 |
| CCCOC(=O)O[C@H]1CC[C@@]2(C)C(=CC[C@H]3[C@@H]4CC[C@H]([C@H](C)CCCC(C)C)[C@@]4(C)CC[C@@H]32)C1 | -31 |
| O=C(NC(=S)Nc1cc(C(F)(F)F)ccc1Cl)c1ccccc1F | -1.2 |
| OCCN(CCO)c1ncnc2c1ncn2CCc1ccccc1 | -0.25 |

| SMILES | growth inhibition [%] |
| --- | --- |
| Cc1nc2c(=O)[nH]c(=O)[nH]c2[nH]c1=O | -12.2 |
| COC(=O)C(=O)c1c(C(=O)OC)nc2[nH]n(-c3ccccc3)c(=O)c2c1Cc1ccccc1 | 1.05 |
| CCC1=CC(C(O)CC(C)C)C(C)(Cc2ccc(CC)cn2)NC1c1ccccc1 (centres undefined) | 14.8 |
| CNC(=S)SC1=NS(=O)(=O)c2ccccc2N1 | -5.05 |
| O=C(NC(=O)c1c(F)cccc1F)Nc1ccc(Br)cc1 | 53.3 |
| CCCCN(C)CC(C)O (centres undefined) | -12.2 |
| COc1ccc(C2CC(=O)Oc3cc4c(cc32)OCO4)cc1 (centres undefined) | -8.05 |
| COc1cc(C(=O)C/C(CCC(=O)Nc2ccc(Cl)cc2Cl)=N/Nc2nnc(C)n2N)ccc1O | -4.2 |
| COc1ccc(C2CCCCCC2OS(=O)(=O)c2ccc(C)cc2)c(OC)c1OC (centres undefined) | -4.55 |
| CC1(C(=O)O)CCC2(C)CCC3(C)C(=CC(=O)C4C5(C)CCC(OC6OC(C(=O)O)C(O)C(O)C6OC6OC(C(=O)O)C(O)C(O)C6O)C(C)(C)C5CCC43C)C2C1 (centres undefined) | 3.95 |
| CC(=O)N1c2cc(N=NN(C)C)ccc2NC(=O)CC1C (centres undefined) | -3.05 |
| C/C(CC(=O)N(C(C)C)C(C)C)=N\NC(=O)c1ccncc1 | -12.3 |
| Nc1cc2c(cc1Br)-c1cc(Cl)c(Cl)cc1C2=O | -13.8 |
| CCCc1ccccc1NC(=O)NCCCl | -2.5 |
| COC(=O)C1=C(C)N(NC(=O)c2ccccc2)C2(O)CCCC(=O)C12C (centres undefined) | 2.2 |
| CCCCCCC1CCCCC1 | -41.7 |
| CC1NC(=O)c2c(-c3ccccc3)nn(-c3ccccc3)c2NC1=O (centres undefined) | -2.4 |
| S=C(S)N(Cc1ccccc1)Cc1ccccc1 (tested in a mixture with another compound) | 0.7 |
| CSc1ccc(C2OC(=O)c3ccccc32)c2ccccc12 (centres undefined) | -11.6 |
| CCOC(=O)C(NC(=O)Cc1ccccc1)C(=O)O (centres undefined) | 15.5 |
